Assay outcomes deposited in PubChem BioAssay by several laboratories.
Hits are enriched below; roughly 4.7% of the tested compounds scored in any of these assays.
Cav32 inh = Cav3.2 calcium influx blockers – cell-based, Fluo-4 calcium fluorescence, FDSS, MLSMR library, primary screen | Voltage-dependent T-type calcium channel subunit alpha-1H (Homo sapiens), O95180 | Cav3.2-expressing cells; active compounds read low | B-score at 10 µM | hit rate 4% among 100,000;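 active = single-dose well whose peak fluorescence ratio is a statistical outlier from its plate by either plate-standardised score or position-corrected B-score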
DAT uptake mod = changed hDAT dopamine uptake under cocaine IC80, either direction, primary screen, cocaine antagonist project, cell-based, LLC-PK1 hDAT, [14C]-dopamine uptake, MLSMR. Sodium-dependent dopamine transporter (Homo sapiens), Q01959. AID 449768, 2010. hit rate 1.3% among 110,000. B-score at 10 µM. LLC-PK1 hDAT cells, [14C]-dopamine uptake with cocaine IC80; actives deviate in either direction;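 active = Z score or B-score, a plate-position-corrected score, falls beyond the plate's 99.7% confidence bounds, in either direction; inactive = both scores lie inside the 99.7% bounds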;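 also: scored against the spread of the other compound wells on the same plate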
Plk1 PBD FP = Plk1 polo box domain binding inhibitors, primary screen, biochemical, fluorescence polarization; Serine/threonine-protein kinase PLK1 (Homo sapiens), P53350; Plk1 PBD phosphopeptide binding; inhibition, %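 (tested at about 20 µM)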; hit rate 0.13% among 97,000; in the data active = inhibition above about 34%, passing the limit was not always enough
PLK1 inh = human PLK1 kinase inhibitors, primary screen, biochemical, TR-FRET; Serine/threonine-protein kinase PLK1 (Homo sapiens), P53350; recombinant PLK1 kinase, TR-FRET peptide phosphorylation; inhibition, % at 10 µM; hit rate 0.53% among 97,000; AID 619, 2007;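 active = inhibition of 50% or more in the single-concentration screen; inactive = inhibition below 50%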;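 also: 0% = DMSO max control and 100% = H-89 dihydrochloride min control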
SDO1 yeast rescue = growth rescue of sdo1-depleted yeast, primary screen, S. cerevisiae, bone marrow failure model. hit rate 0.21% among 140,000. z-score at 10 µM. S. cerevisiae sdo1-depleted JHY4D growth rescue, OD600 30 h; active compounds read high; pdr5 snq2 efflux-pump mutant strain. AID 817, 2007;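 active = z-score above 3 at both the 24 hr and the 30 hr optical density reads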;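 also: z-score against mean and SD of all compound wells on the same plate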
PTK2B oligo ant = antagonists of Pyk2 self-association, primary screen, Q293 cells, FERM NanoBiT luminescence, HTS; hit rate 0.83% among 99,000; active compounds read low; z-score (the deposit names both 25 µM and 10 µM); AID 1347419, 2020; Protein-tyrosine kinase 2-beta (Homo sapiens), Q14289;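 active = Z-score of -3 or lower, scaled per plate to the spread of control and sample wells; inactive = z-score above -3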;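 also: negative z-score means lost luminescence so less FERM oligomerization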
Target sequence (Q14289 whole entry, looked up): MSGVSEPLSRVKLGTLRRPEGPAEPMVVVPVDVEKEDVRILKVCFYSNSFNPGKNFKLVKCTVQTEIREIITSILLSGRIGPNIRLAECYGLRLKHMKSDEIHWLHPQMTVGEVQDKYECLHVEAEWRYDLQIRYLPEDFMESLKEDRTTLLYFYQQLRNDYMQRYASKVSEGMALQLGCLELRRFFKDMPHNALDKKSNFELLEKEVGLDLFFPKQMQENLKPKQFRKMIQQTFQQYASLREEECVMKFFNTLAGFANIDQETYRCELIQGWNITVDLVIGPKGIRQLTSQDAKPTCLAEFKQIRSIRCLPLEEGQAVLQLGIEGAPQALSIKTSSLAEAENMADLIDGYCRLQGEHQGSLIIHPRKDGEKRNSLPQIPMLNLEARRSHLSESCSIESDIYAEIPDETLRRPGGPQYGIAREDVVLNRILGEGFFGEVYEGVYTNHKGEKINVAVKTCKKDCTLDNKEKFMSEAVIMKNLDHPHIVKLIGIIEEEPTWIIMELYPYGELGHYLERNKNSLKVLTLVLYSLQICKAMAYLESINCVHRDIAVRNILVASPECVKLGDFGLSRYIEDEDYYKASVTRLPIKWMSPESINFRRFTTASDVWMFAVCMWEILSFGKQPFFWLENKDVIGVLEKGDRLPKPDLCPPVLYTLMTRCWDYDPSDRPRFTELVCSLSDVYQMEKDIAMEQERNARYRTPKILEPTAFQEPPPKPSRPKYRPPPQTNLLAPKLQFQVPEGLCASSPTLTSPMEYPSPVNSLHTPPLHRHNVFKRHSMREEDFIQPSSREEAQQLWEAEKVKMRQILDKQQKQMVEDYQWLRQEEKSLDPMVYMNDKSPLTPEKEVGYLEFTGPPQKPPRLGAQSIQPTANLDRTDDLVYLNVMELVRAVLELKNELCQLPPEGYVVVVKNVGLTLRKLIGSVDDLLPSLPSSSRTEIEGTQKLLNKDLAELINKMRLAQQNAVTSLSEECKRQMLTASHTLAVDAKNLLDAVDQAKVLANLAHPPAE
Numbers without * were called inactive; · = no result shown.

SMILES | Cav32 inh | DAT uptake mod | Plk1 PBD FP | PLK1 inh | SDO1 yeast rescue | PTK2B oligo ant
Cc1ccc(OCCn2c(CCNC(=O)C(C)C)nc3ccccc32)cc1 | -6.9* | 0.27 | 21 | -8 | 1.4 | 0.77
COc1ccc(C2C(C(C)=O)=C(C)N=c3s/c(=C\c4cc(C)n(C)c4C)c(=O)n32)c(OC)c1 (stereo not given) | -5* | 0.011 | -199 | -8 | -0.46 | 0.39
CCOC(=O)N1CCC(NC(=O)c2cn(-c3ccc(OC)cc3)c(=O)c3ccccc23)CC1 | 0.85 | 2.2* | -5 | -8 | 0.78 | -0.32
COc1ccccc1NC1=C(N2CCCCC2)C(=O)c2ccccc2C1=O | · | · | · | · | -1.5 | ·
CCC(C)NS(=O)(=O)c1ccc(OCC(=O)N2CCC(C)CC2)cc1 (stereo not given) | 0.35 | 0.98 | -10 | -16 | 1.8 | 0.89
CC(=O)Nc1ccccc1-c1nc2ccc(C(=O)N3CCN(c4cccc(C)c4)C(C)C3)cc2[nH]c1=O (stereo not given) | -0.34 | -0.058 | -31 | -11 | 0.08 | ·
Cc1ccc(S(=O)(=O)N[C@@H](Cc2ccccc2)C(=O)CCl)cc1 | -1.7 | 0.071 | · | · | -2.1 | ·
COc1cc2c3c(c1)C1(C(=O)N3C(C)(C)C=C2C)C(C#N)=C(N)Oc2cc(O)ccc21 (stereo not given) | -2.2 | 0.21 | 18 | 3 | 0.64 | -2.3
Cc1c(Cl)cccc1N1CC(C(=O)Nc2nccs2)CC1=O (stereo not given) | -0.044 | 1.7 | -5 | 53* | 0.18 | -0.48
C=CCN1c2ccccc2[C@]23C[C@@H](C(=O)OC)N(C(=O)c4cccs4)C2=NC(C(=O)OC)=C(C(=O)OC)[C@H]13 | -2.2 | -0.13 | · | · | · | ·
CCc1cccc(N(C)C(N)=Nc2cccc3ccccc23)c1 | · | 0.7 | · | · | · | ·
Cc1ccccc1NC(=O)CCC(=O)N/N=C/c1ccncc1 | · | · | · | 23 | · | ·
COc1ccc([N+](=O)[O-])cc1NC(=O)c1cn(-c2ccc(C)c(C)c2)c(=O)c2ccccc12 | · | · | · | · | 0 | ·
COc1cc2c(cc1OC)C1(Nc3c-2c(C)nn3-c2ccccc2)C(=O)Nc2ccccc21 (stereo not given) | · | · | -29 | -14 | 0.61 | -1.1
COc1ccc2c(c1)c(C(=O)N/N=C/c1ccc(O)c(O)c1)c(C)n2C | · | · | · | · | 0.39 | ·
C#CCN(C#N)c1nc(NCC)nc(NC(C)C)n1 | 1 | -0.74 | -20 | 2 | -0.83 | -0.16
Cc1ccc(CCNC(=O)C2CC(c3cccc(F)c3)=NO2)cc1 (stereo not given) | -0.28 | -0.084 | · | · | · | ·
COC(=O)CNC(c1ccccc1)c1cc(Br)ccc1NC(=O)OCc1ccccc1 (stereo not given) | -9.4* | 1 | -25 | -6 | -1.1 | -2.2
O=C(Nc1ccc2c(c1)CCC2)c1ccc(Br)o1 | -2.2 | 2.2* | -3 | -5 | -0.84 | -0.36
Cc1ccc(Cl)cc1N1CCN(S(=O)(=O)c2ccc3c(c2)OCCO3)CC1 | -5.2* | -1 | -13 | -4 | 0.46 | -4.2*
COc1cccc(NC(=O)c2ccc3c(c2)N(CC(=O)N2CCCCC2)C(=O)C(C)(C)O3)c1 | 1.6 | 3.1* | -7 | 0 | -0.18 | 0.79
OCCn1c(-c2ccc(F)cc2)csc1=Nc1ccccc1 | · | · | · | · | -1.2 | ·
CCOc1cccc(N(C(=O)Cc2cccs2)C(C(=O)NC2CCCCC2)c2cccn2C)c1 (stereo not given) | -4.1* | 0.33 | -10 | -6 | -1.2 | -1.1
Cc1ccc2nsnc2c1S(=O)(=O)NCc1cccnc1 | -0.24 | -0.86 | -9 | 0 | 0.64 | 0.55
Cc1ccc(OCC(=O)c2c(O)c3ccccc3oc2=O)cc1C | -8.3* | 0.91 | -6 | -5 | 1.4 | 1.5
SMILES | Cav32 inh | DAT uptake mod | Plk1 PBD FP | PLK1 inh | SDO1 yeast rescue | PTK2B oligo ant
CCOC(=O)c1cccc(NC(=O)C2CCCN(S(=O)(=O)c3c(C)nn(C)c3C)C2)c1 (stereo not given) | 0.29 | 3* | -11 | -11 | 0.18 | ·
CC1=C(C#N)C(NC(=O)c2cccc(Cl)c2)(C(F)(F)F)C(=O)N1 (stereo not given) | · | · | · | · | 1.7 | ·
O=C(CCc1nc2ccccc2[nH]1)Nc1ccccc1F | 0.49 | 0.89 | · | · | · | ·
Cn1c(C(=O)NCCc2c[nH]c3ccccc23)cc2sccc21 | -5.3* | 0.082 | -6 | -15 | -1.1 | ·
COc1[nH]c2ccc(F)cc2c1C(=O)OCC1CCN(CCNS(C)(=O)=O)CC1 | -0.22 | -0.057 | · | · | · | ·
Cn1c(N)c(C#N)c2c(c1=S)COC(C)(C)C2 | · | · | -2 | -14 | 0.03 | 0.42
COc1ccc(C2(C)NC(=O)N(CC(=O)NCCC3=CCCCC3)C2=O)cc1OC (stereo not given) | 0.022 | 0.38 | 2 | -13 | 1.1 | 3.1
CC1(C)CC(=O)C2=C(C1)Oc1ncn(Cc3ccco3)c(=N)c1C2c1ccccc1 (stereo not given) | 2.1 | 0.8 | -17 | -14 | -1.4 | -1.1
CC(C)c1ccccc1OCCCCCNCCO | -0.62 | 1.1 | 23 | -10 | -0.43 | 0.24
COC(=O)c1sccc1NC(=O)CSc1ccccc1NS(=O)(=O)c1ccc(Cl)cc1 | -6* | -0.015 | 15 | -3 | -0.81 | -1.8
CC12CC(NC(=O)N1c1ccc(C(=O)N3CCN(c4ccc(F)cc4)CC3)cc1)c1ccccc1O2 (stereo not given) | -5.3* | 1 | 11 | -11 | 0.73 | 1.7
CC(=Nc1ccccc1)C1=C(O)COC1=O | -2.1 | -0.33 | -20 | -9 | 0.59 | 0.67
Cc1csc(NC(=O)CCCSc2nc3ccccc3s2)n1 | -3 | 0.39 | 21 | -3 | -1.5 | 0.73
CC1=NN(Cc2ccccc2)C(=O)C1C(c1ccccc1)C(C#N)C#N (stereo not given) | 1.4 | 0.48 | -28 | -3 | 1.2 | -3.6*
CCN(CC)C(=O)c1sc(NC(=O)C(Sc2ccccc2)c2ccccc2)c(C(=O)OC(C)C)c1C (stereo not given) | -4.5* | 1 | -18 | -11 | 1.2 | -1.6
Cc1ccc2nc(NCCCO)nc(-c3ccccc3)c2c1 | · | 3.1* | -13 | -10 | -0.58 | 1.9
CCn1c(C)nc2cc(-c3nnc(-c4c(-c5ccccc5)noc4C)o3)ccc21 | 1.6 | 6.6e-05 | -8 | -2 | -2.4 | -3.1*
O=C(Nc1ccc2c(c1)OCO2)c1cnn2c(C(F)(F)F)cc(-c3ccco3)nc12 | 0.46 | -0.19 | 11 | -7 | -0.23 | -1.8
CCC(CC)C(=O)Nc1cccc(/C(C)=N\NC(=O)c2ccc(C)s2)c1 | -5.8* | 0.83 | -27 | -8 | 0.77 | -0.62
O=C(CCCn1c(=S)[nH]c2cc3c(cc2c1=O)OCO3)N1CCN(c2ccccc2F)CC1 | -0.72 | -0.37 | 1 | -13 | -1.2 | -1.7
Cc1ccc2c(CC(=O)O)coc2c1 | 1.1 | 0.72 | 11 | -9 | -0.07 | 0.6
CC1CCN(CCCn2c(=S)[nH]c3ccc(N4CCOCC4)cc3c2=O)CC1 | -4.7* | 0.59 | -16 | -19 | 0.42 | -0.96
O=C(C1CCCCC1)N1CCCC(c2nc(-c3ccc(F)cc3)no2)C1 (stereo not given) | -1.2 | 0.33 | 18 | -9 | -0.58 | 0.83
O=C(Cc1ccccc1)NCCSCc1ccc(Cl)cc1 | -4.4* | -0.06 | -8 | -1 | -0.12 | -0.49
CCOC(=O)/C(C#N)=C\c1ccc(CC)s1 | -0.088 | -1 | -30 | 0 | -0.32 | 0.6
COc1ccc(C(C#N)Nc2ccccc2)cc1 (stereo not given) | -0.89 | 4.6* | 12 | -6 | 0.16 | ·
